Values joined by “and” are separate entries in the source; they are usually repeats but may differ in a detail not shown here. Equal entries are not always repeated. Some compounds were tested as several samples or in several runs, with calls that do not always agree. Active and inactive are the calls of the source. Rule for the calls: active = hit-call score of the fitted dose curve at least 0.9, where 1 is the maximum; inactive = score below 0.9.
What follows are compounds tested on Interleukin-1 alpha (IL1a), IL1A (gene 3552) (assay: BSK_KF3CT_IL1a: BioMAP Diversity Plus: KF3CT Assay for Interleukin-1 alpha (IL1a) Biomarker Activity (AID 2283070)). Details: primary human keratinocytes with fibroblasts; actives raise or lower the signal.
Method: BSK_KF3CT is a cell-based, multiplexed-readout assay that uses keratinocytes and foreskin fibroblasts, a human skin primary cell co-culture, with measurements taken at 24 hours after chemical dosing in a 96-well plate.BSK_KF3CT_IL1a is an assay component measured in the BSK_KF3CT assay. It measures IL-1a antibody related to regulation of gene expression using ELISA technology.Data from the assay component BSK_KF3CT_IL1a was analyzed into 1 assay endpoint. This assay endpoint, BSK_KF3CT_IL1a, was analyzed with bidirectional fitting relative to DMSO as the negative control and baseline of activity. Using a type of binding reporter, gain or loss-of-signal activity can be used to understand changes in the signaling as they relate to the gene IL1A. Furthermore, this assay endpoint can be referred to as a primary readout, because this assay has produced multiple assay endpoints where this one serves a signaling function. To generalize the intended target to other relatable targets, this assay endpoint is annotated to the cytokine intended target family, where the subfamily is interleukins.
The levels of cell surface (or secreted, indicated by the prefix "s") biomarker endpoints were measured by ELISA. Overt cytotoxicity to cells in confluent adherent cultures (all systems other than the BT system) was assessed by measuring total protein levels using sulforhodamine B (SRB) staining in parallel cultures at the time of biomarker measurements, indicated as SRB endpoints. For proliferation assays for adherent cell types, individual cell types are cultured at sub-confluence and relative cell numbers quantified by SRB staining at time points optimized for each system (48 h: 3C and CASM3C systems; 72 h: BT and HDF3CGF systems; 96 h: SAg system). SRB was performed by staining cells with 0.1% SRB after fixation with 10% TCA and reading wells at 560 nm.Viability and proliferation of PBMC (T cells) was quantified by Alamar Blue reduction for the SAg and BT systems. For PBMC viability (referred to as PBMC Cytotoxicity within the assay endpoint names), cells were plated (75,000/well in a 96-well plate) and then chemical samples added for 1 h before addition of activators, SEB and TSST-1 (20 ng/mL final concentration each). Cells were incubated for 90 h. Then, Alamar Blue (20 uL/well) (Invitrogen, Cat DAL1100) was added for 6 h, and the plates were read with a fluorescence microplate reader at 546/580 nm (excitation/emission). For PBMC proliferation, cells were plated and activated as above but incubated for only 16 h prior to addition of Alamar Blue. Plates were read after 6 h.

**Q.** How did the outcome turn out when `CC#Cc1cc(C)nc(Nc2ccccc2)n1` was run?
**A.** inactive

**Q.** Which outcome does the source give for `C[C@]12CCC(=O)C=C1CC[C@@H]1[C@@H]2CC[C@]2(C)C(=O)CC[C@@H]12` here?
**A.** inactive

**Q.** `Clc1ccc(C(Cl)(Cl)Cl)cc1` was tested. Which outcome did it give?
**A.** inactive

**Q.** For `ClC1=C(Cl)[C@]2(Cl)[C@@H]3[C@H]4C[C@H]([C@@H]5O[C@H]45)[C@@H]3[C@@]1(Cl)C2(Cl)Cl`, which outcome is on record?
**A.** inactive

**Q.** For `CCC(C)(c1ccc(O)cc1)c1ccc(O)cc1`, which outcome is on record?
**A.** inactive

**Q.** For `Cc1ccccc1[N+](=O)[O-]`, which outcome is on record?
**A.** inactive

**Q.** `Sc1ccccc1` was tested. Which outcome did it give?
**A.** inactive

**Q.** `N#Cc1ccc(N(CC(N)=O)CC(F)(F)F)cc1C(F)(F)F` was tested. Which outcome did it give?
**A.** inactive

**Q.** For `O=NN(c1ccccc1)c1ccccc1`, which outcome is on record?
**A.** inactive

**Q.** How did the outcome turn out when `CCNc1nc(NC(C)C)nc(SC)n1` was run?
**A.** inactive

**Q.** Which outcome does the source give for `Cc1cccc([N+](=O)[O-])c1` here?
**A.** inactive

**Q.** For `CN(C)CCO`, which outcome is on record?
**A.** inactive

**Q.** Which outcome does the source give for `Cc1cc(-c2ccc(N)c(C)c2)ccc1N` here?
**A.** inactive

**Q.** `CCCN(CCC)N=O` was tested. Which outcome did it give?
**A.** inactive

**Q.** With `CCCCCCCCCc1ccc(O)cc1` as the compound, how does the AC50 read?
**A.** 15.6 µM (active)

**Q.** Which outcome does the source give for `CCSC(=O)N(CC)C1CCCCC1` here?
**A.** inactive

**Q.** Which outcome does the source give for `C1CC2OC2CC1C1CO1` (stereo not given) here?
**A.** inactive

**Q.** For `Oc1c(Cl)c(Cl)c(Cl)c(Cl)c1Cl`, which outcome is on record?
**A.** inactive

**Q.** What about the AC50 of the same compound?
**A.** 20 µM (active)

**Q.** `CCOP(=S)(OCC)SCSC(C)(C)C` was tested. Which outcome did it give?
**A.** inactive

**Q.** For `Clc1ccc(C(c2ccccc2Cl)C(Cl)(Cl)Cl)cc1` (stereo not given), which AC50 is on record?
**A.** 18.4 µM (active)

**Q.** With `Cc1cc(O)ccc1Cl` as the compound, how does the outcome read?
**A.** inactive

**Q.** With `Oc1ccc(Cl)cc1Cl` as the compound, how does the outcome read?
**A.** inactive

**Q.** `CCOC(=O)C(O)(c1ccc(Cl)cc1)c1ccc(Cl)cc1` was tested. Which outcome did it give?
**A.** inactive

**Q.** How did the outcome turn out when `O=S(=O)(O)C(F)(F)C(F)(F)C(F)(F)C(F)(F)F` was run?
**A.** inactive

**Q.** With `Nn1cnnc1` as the compound, how does the outcome read?
**A.** inactive

**Q.** How did the outcome turn out when `CC1=C2C[C@H]3[C@@H](CC=C4C[C@@H](O)CC[C@@]43C)[C@@H]2CC[C@]12O[C@@H]1C[C@H](C)CN[C@H]1[C@H]2C` was run?
**A.** inactive

**Q.** How did the outcome turn out when `CN(C)c1nc(=O)n(C2CCCCC2)c(=O)n1C` was run?
**A.** inactive

**Q.** Which outcome does the source give for `O=C(N[C@H]1CN2CCC1CC2)c1cc2ccoc2cn1` here?
**A.** inactive

**Q.** `ClC1=C(Cl)[C@]2(Cl)[C@@H]3[C@@H](Cl)[C@H]4O[C@H]4[C@@H]3C1(Cl)C2(Cl)Cl` was tested. Which outcome did it give?
**A.** inactive

**Q.** How did the AC50 turn out when `NS(=O)(=O)C(F)(F)C(F)(F)C(F)(F)C(F)(F)C(F)(F)C(F)(F)C(F)(F)C(F)(F)F` was run?
**A.** 29.4 µM (active) and 43.8 µM (active) and 44.6 µM (active)

**Q.** `ClC(Cl)=C(c1ccc(Cl)cc1)c1ccc(Cl)cc1` was tested. Which AC50 did it give?
**A.** 27.9 µM (active)

**Q.** `O=C(O)C(F)(F)C(F)(F)C(F)(F)C(F)(F)C(F)(F)C(F)(F)C(F)(F)C(F)(F)C(F)(F)F` was tested. Which AC50 did it give?
**A.** 33.5 µM (active) and 47.2 µM (active) and 46.8 µM (active)

**Q.** For `c1cc2ccc3cccc4ccc(c1)c2c34`, which outcome is on record?
**A.** inactive

**Q.** How did the outcome turn out when `CCCCCCCCOC(=O)c1ccccc1C(=O)OCCCCCCCC` was run?
**A.** inactive

**Q.** How did the outcome turn out when `CC(C)C(=O)OCC(C)(C)C(OC(=O)C(C)C)C(C)C` (stereo not given) was run?
**A.** inactive

**Q.** How did the outcome turn out when `C=CC(=O)NCNC(=O)C=C` was run?
**A.** inactive

**Q.** `COS(=O)(=O)OC` was tested. Which outcome did it give?
**A.** inactive

**Q.** With `Clc1ccc(Cl)cc1` as the compound, how does the outcome read?
**A.** inactive

**Q.** With `CCC(C)c1cc([N+](=O)[O-])cc([N+](=O)[O-])c1O` (stereo not given) as the compound, how does the outcome read?
**A.** inactive

— PubChem BioAssay (EPA / NIEHS)
